From PubChem BioAssay
Spn PMK inh = S. pneumoniae PMK inhibition; inhibition, % at 10 µM; actives 0.49% (n = 65,000); purified PMK, PK/LDH-coupled NADH absorbance 340 nm;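 active = top-ranked compounds by inhibition in the single 10 µM screen, taking a fixed number of the strongest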;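 also: 0% = full reaction with DMSO carrier and 100% = background rate without enzyme reaction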
Spn DPM-DC inh = S. pneumoniae DPM-DC inhibition; purified DPM-DC, PK/LDH coupled NADH fluorescence; calls only at 10 µM; actives 0.49% (n = 65,000); AID 556;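 active = the 320 compounds with the highest percent inhibition in the single-dose primary screen, excluding strongly autofluorescent ones, cut at about 32% in these data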;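 also: kinetic rate of NADH fluorescence loss reporting ADP formed by the decarboxylase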
Autofluor 339 = intrinsic fluorescence of library compounds, ex339/em460 – biochemical, MLSMR library, data from DPM-DC assay, artefact control, profiling panel; compound autofluorescence, ex339/em460 nm, NADH buffer; stronger effect = higher value; 1 = no-compound wells, NADH background; fluorescence fold increase at 10 µM; actives 5.5% (n = 65,000); AID 709;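 active = at 10 µM, mean starting fluorescence two-fold or more over control wells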;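 also: signal is the first read of a kinetic run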
MK inhibit = blocks S. pneumoniae mevalonate kinase | AID 555 | actives 0.48% (n = 65,000) | purified MK, PK/LDH-coupled NADH absorbance 340 nm | inhibition, % at 10 µM;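 active = ranked among the strongest by inhibition in the single 10 µM screen, a fixed top-ranked set picked for dose follow-up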
Abs 340nm = absorbance at 340 nm | compound absorbance at 340 nm, fold over control | fold change at 10 µM | 65,000 tested, under 10 active | AID 708;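 active = at 10 µM dose, initial 340 nm absorbance at least 2 fold that of control wells; inactive = change under 2 fold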;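 also: initial absorbance extrapolated from kinetic A340 decline of NADH oxidation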
NADH coupling = inhibitors of enzymes used to reach an NAD/NADH endpoint. coupled PK/LDH NADH assays, four targets. IC50, µM (highest dose often 10 µM), inactives show at the highest dose inhibition. actives 0.02% (n = 65,000);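 active = single-dose screening hits from any of four coupled enzyme assays that gave an IC50 when retested across doses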;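 also: the DPM-DC format reads NADH fluorescence rather than 340 nm absorbance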
* hit, by the source's call; i = inactive; / = not tested or not shown; + = active, no number. This is a sample that favours compounds with a hit; in the whole collection about 6.8% have one here.

SMILES	Spn PMK inh	Spn DPM-DC inh	Autofluor 339	MK inhibit	Abs 340nm	NADH coupling
CCC(C)(C)n1nnnc1C(c1cc2cccc(C)c2[nH]c1=O)N1CCN(C(=O)c2ccco2)CC1 (centres undefined)	13	i	1.3	14	1.1	11%
CC1CCCN(C(=O)c2cc3c(-c4ccc(Cl)cc4)nn(C)c3s2)C1 (centres undefined)	0	i	1	2	1	4%
CCOc1ccccc1-n1nnnc1SCC(=O)NC(=O)NCc1ccco1	20	i	1.1	0	1	7%
COC(=O)c1ccc(OCC(O)CN2C(=O)NC(C)(C)C2=O)cc1 (centres undefined)	1	i	1.1	0	1	0%
CCN(CC)CCNC(=O)CCCCn1c(=S)[nH]c2c([nH]c3ccc(OC)cc32)c1=O	1	i	1.6	42*	1.1	14%
COc1ccc(N2C(C)=CS/C2=C(/C#N)c2nnc(N3CCOCC3)n2-c2ccccc2)cc1	74*	+	1.1	78*	1.2	72%
N#CCSc1nnc(CNc2cccc(Cl)c2)o1	6	i	1.1	7	1	7%
Cc1ccc(N(C(=O)Cn2nnc3ccccc32)C(C(=O)NC2CCCCC2)c2cn(C)nc2C)cc1 (centres undefined)	11	i	1.1	6	0.99	6%
O=C(C1CC1(c1ccccc1)c1ccccc1)N1CCOCC1 (centres undefined)	2	i	1.1	17	1	2%
Cc1n[nH]c(C)c1-c1nc2ccccc2[nH]1	10	i	1	3	1	4%
CCOC(=O)Nc1ccc2c(CN3C(=O)NC4(CCCC4)C3=O)cc(=O)oc2c1	5	/	3.3*	0	1.1	2%
N=c1c(C(=O)NCC2CCCO2)cc2c(=O)n3ccccc3nc2n1Cc1cccnc1 (centres undefined)	5	/	3.7*	0	0.98	3%
O=C(CSc1nnc2ccccn12)Nc1ccccc1C(=O)NC1CC1	14	+	0.94	0	1	17%
Cn1c2c(c(=O)n(C)c1=O)C(c1cccc(Br)c1)C1C(=O)c3ccccc3C1=N2 (centres undefined)	18	i	1.1	0	1	4%
CCN(CCO)c1ccc(-n2c(N)c(C(=O)OC)c3nc4ccccc4nc32)cc1	19	i	1.1	0	1.1	6%
COc1ccc(NC2CC(=O)NC2=O)cc1 (centres undefined)	26*	i	1.1	0	1	9%
N#Cc1nc(-c2ccc(Cl)cc2)oc1N1CCCCC1	10	/	2.4*	4	1.1	7%
O=C(COc1ccccc1)Nc1ccc(Cl)c(-c2nc3ncccc3o2)c1	0	i	1.3	1	1.2	0%
Cc1ccc2nc(-c3ccccc3)cn2c1	12	i	2.9*	0	1	8%
O=C(Nc1c(F)cc(F)cc1Br)c1cc(-c2ccc(O)cc2)on1	3	i	1	4	1	3%
CCN(CC)CCCN1C(=O)C(=O)/C(=C(/O)c2ccc3c(c2)OCO3)C1c1ccccn1 (centres undefined)	13	i	1.1	7	1	4%
O=S1(=O)C=CC(Sc2nc3ccccc3[nH]2)C1 (centres undefined)	14	i	1.1	7	1	7%
O=C(NC1CCCCC1)C(c1ccccc1)N1CCCC1 (centres undefined)	0	i	1.1	9	1.1	3%
COc1ccc(-c2c3c(=O)n(C)c(=O)n(C)c3cn2Cc2ccccn2)cc1	7	i	1.3	4	1.1	4%
COC(=O)c1[nH]c2ccccc2c1NC(=O)CN1CCN(C/C=C/c2ccccc2)CC1	13	i	1.8	11	1	9%
SMILES	Spn PMK inh	Spn DPM-DC inh	Autofluor 339	MK inhibit	Abs 340nm	NADH coupling
CCCn1c(=N)c(C(=O)NCc2ccc3c(c2)OCO3)cc2c(=O)n3cccc(C)c3nc21	10	i	2.1*	8	1.1	10%
CCOC(=O)c1[nH]c2ccc(OCC)cc2c1NC(=O)CN1CCN(c2ccccc2)CC1	8	i	3.2*	2	1.1	3%
CCOC(=O)c1cc2c(=O)n3cccc(C)c3nc2n(C)c1=N	5	i	1.1	5	1.1	3%
O=c1c2ccccc2nc2n1CCCCN2	9	/	3.8*	3	1.1	6%
Cc1ccc2cccc(OCC(=O)NCc3ccco3)c2n1	9	i	1.1	0	0.99	3%
Cc1ccc(-c2noc(-c3ccccc3Br)n2)cc1	2	i	1.1	6	1	3%
CN(Cc1ccccc1)S(=O)(=O)c1ccc(C(=O)Nc2nnc(C3CC3)o2)cc1	10	i	1.1	3	1	4%
CC1CCC(C(=O)NC(C(=O)NCCCN2CCOCC2)C(C)C)CC1 (centres undefined)	9	i	1	13	0.96	7%
O=C(/C=N/O)Nc1ccc(F)cc1	12	i	1.1	7	1	7%
Cc1cc(C)c(-c2cc(C(F)(F)F)no2)c(=O)[nH]1	9	/	3.7*	15	1.2	12%
CN1CCc2c(sc3nc(SCC(=O)N4CCOCC4)nc(N)c23)C1	0	/	2.2*	5	1.2	3%
N#CC(c1nc2ccccc2nc1N1CCCC1)S(=O)(=O)c1ccccc1 (centres undefined)	5	/	2.3*	12	1.1	9%
CCN(Cc1ccccc1)S(=O)(=O)c1ccc(C(=O)Nc2nnc(-c3ccccc3OC)o2)cc1	14	/	3.8*	2	1.1	8%
CCOC(=O)C1CCCN(Cc2cc(Br)c(OC)cc2OC)C1 (centres undefined)	0	i	1.1	50*	1.1	17%
COC(=O)c1ccc(C(=O)OC)c(NC(=O)c2cnc3n(c2=O)CCS3)c1	10	i	2.4*	1	1.1	9%
CCN(CC)c1ccc(-n2cc3c(=O)n(C)c(=O)n(C)c3c2)cc1	13	/	3.7*	0	1.1	7%
N#Cc1cc2c(=O)n3ccccc3nc2n(CCN2CCOCC2)c1=O	12	/	3.9*	4	1.1	8%
O=C(Nc1ccc(N2CCN(C(=O)c3ccccc3)CC2)cc1)c1cc2ccccc2o1	6	i	2.4*	0	1.1	2%
COc1ccc(-c2cc(C(=O)N(C)Cc3ccccc3)no2)cc1OC	15	i	1.1	2	0.98	6%
CCCS(=O)(=O)Nc1cc(C(F)(F)F)ccc1OCCOC	9	i	1.1	9	1	6%
CCCc1cc(=O)oc2cc3oc(C)c(C)c3cc12	6	i	1.5	0	1	2%
Cc1cc(O)c(C=Nc2cccc(Cl)c2)c(=O)o1	0	+	0.5	5	1	16%
C=CCn1cnc2c(c1=O)c1nc3ccccc3nc1n2-c1ccccc1	13	i	2.4*	0	1.1	13%
CCN(CC)Cc1c(O)ccc2c(-c3ccccc3)cc(=O)oc12	10	/	2.1*	7	1.1	9%
CCn1c2c(c3cc(Cl)ccc31)CCCC2=O	4	i	1.8	4	1	8%
Cc1ccc(OCc2nnc(NC(=O)Cc3cccs3)s2)cc1	0	i	1.1	11	1	4%
